# Measurements reported in PubChem BioAssay (NCATS).
# Records with an inconclusive call do not appear. Entries that show only a call come without a potency. A number with no mark means an inactive call. Active and inactive are the calls of the source. Calls come from the whole dose curve; as a rule, active = well fitted curve in the direction sought with a large enough effect; inconclusive = small, poorly fitted or top-dose-only effect, or another doubt; inactive = no such curve, though single readings can be large; an effect the other way counts as inactive or inconclusive.
# What was measured:
# [1] = OV-KATE Cancer Cell Toxicity qHTS against the NCATS CANVASS Library (AID 1347345)
# How it was run: (§1)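 Viability was assessed by adding CellTiter-Glo reagent to treated cultures and reading luminescence after 15min at room temperature. Treatment lasted 72 h at 37 degrees C/5% CO2, using an 11-point series on 1000 cells/well.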
# [2] = HPAF-II Cancer Cell Toxicity qHTS against the NCATS CANVASS Library (AID 1347346); note: nearly all actives have a fitted effect of over 55% in size
# How it was run: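 Using 1000 HPAF-II cells per well, we titrated compounds over 11 concentrations for 72 h at 37 degrees C/5% CO2, with bortezomib as control. Cell survival was quantified by CellTiter-Glo luminescence.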
# [3] = UWB1.289 Cancer Cell Toxicity qHTS against the NCATS CANVASS Library (AID 1347347); details: outcome: dose series up to 38.3 µM; note: nearly all actives have a fitted effect of over 60% in size
# How it was run: as §1
# [4] = OV-SAHO Cancer Cell Toxicity qHTS against the NCATS CANVASS Library (AID 1347348); note: nearly all actives have a fitted effect of over 55% in size
# How it was run: as §1
# [5] = Panc-1005 Cancer Cell Toxicity qHTS against the NCATS CANVASS Library (AID 1347349); note: nearly all actives have a fitted effect of over 60% in size
# How it was run: as §1
# [6] = SW1088 Cancer Cell Toxicity qHTS against the NCATS CANVASS Library (AID 1347350); details: outcome: dose series up to 76 µM; note: nearly all actives have a fitted effect of over 75% in size
# How it was run: as §1
# [7] = U-118MG Cancer Cell Toxicity qHTS against the NCATS CANVASS Library (AID 1347351)
# How it was run: as §1
# [8] = COV-362 Cancer Cell Toxicity qHTS against the NCATS CANVASS Library (AID 1347352)
# How it was run: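 Using an ATP-based luminescent reagent after three days of treatment, toxicity is scored across an eleven-concentration range in wells holding 1000 cells each.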
# [9] = A2780 Cisplatin Sensitive Ovarian Cancer Cell Toxicity qHTS against the NCATS CANVASS Library (AID 1347353); details: A2780 ovarian cancer viability, ATPLite luminescence, 72 h; at 91.4 µM (top of the series) unless noted; note: nearly all actives have a fitted effect of over 60% in size
# Description: Natural products and their derivatives continue to be wellsprings of nascent therapeutic potential. However, many laboratories have limited resources for biological evaluation, leaving their previously isolated or synthesized compounds largely or completely untested. To address this issue, the Canvass library of natural products was assembled (https://tripod.nih.gov/canvass), in collaboration with academic and industry researchers, for quantitative high-throughput screening (qHTS) across a diverse set of cell-based and biochemical assays. The pure (>85% purity by liquid chromatography/mass spectrometry [LC/MS]) Canvass library of 346 natural products were submitted by 45 academic laboratories and companies around the world. We collected pure natural products to circumvent deconvolution and structure elucidation due to time and resource limitations. The library was formatted into 1536-well plates and evaluated in 50 qHTS (in an 11-pnt concentration series) bioassays with broad scope of disease-relevant mechanisms. The resulting data set from 50 different assays was then systematically analyzed to identify overall trends and specific natural products with interesting biological activities. […]
# Cancer Cell Toxicity protocol 1. […] Luminescence signal was acquired via the ViewLux plate reader (PerkinElmer) using a clear filter, 2 second exposure and 2x binning settings.
# [10] = Tertiary RLuc qRT-PCR qHTS assay for Zika virus inhibitors (AID 1347169); note: nearly all actives have a fitted effect of over 55% in size; note: potency is the fitted concentration of half-maximal effect; for activity change, negative = inhibition: top concentration of the series differs between compounds
# How it was run: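 Vero cells (1,000 per well) plated overnight at 37 degrees C, treated with compound in DMSO, then infected with recombinant ZIKV-RLuc (Cambodian) at MOI 1-2 for 48-72 hrs. Live-cell Renilla luciferase substrate added; luminescence read after 1-1.5 hrs.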
structure (smiles),measurement,setting,value
CC(=O)NCCc1c[nH]c2ccc(O)cc12,outcome,[1],inactive
same,outcome,[2],inactive
same,outcome,[3],inactive
same,outcome,[4],inactive
same,outcome,[5],inactive
same,outcome,[6],inactive
same,outcome,[7],inactive
same,outcome,[8],inactive
same,outcome,[9],inactive [at 46.1 µM]
Cn1cc(C(F)(F)F)nc1-c1ccc(OCC(O)CNCCOc2ccc(O)c(C(N)=O)c2)cc1 (stereo not drawn),Potency,[10],inactive
O=C(O)Cc1c[nH]c2ccc(O)cc12,outcome,[1],inactive
same,outcome,[2],inactive
same,outcome,[3],inactive
same,outcome,[4],inactive
same,outcome,[5],inactive
same,outcome,[6],inactive
same,outcome,[7],inactive
same,outcome,[8],inactive
same,outcome,[9],inactive
COc1ccccc1N1CCN(CCCNc2c(C)c(=O)n(C)c(=O)n2C)CC1,Potency,[10],inactive
Cc1nc(N=Nc2ccc(S(=O)(=O)O)cc2S(=O)(=O)O)c(COP(=O)(O)O)c(C=O)c1O,"activity change, negative = inhibition",[10],33.6% [at 5.25 µM]
O=c1[nH]c(=S)[nH]c(-c2ccccc2)c1Cc1c(O)ccc2ccccc12,Potency,[10],inactive
Cc1cccc(C(=O)NCN2CCN(c3ccccc3C#N)CC2)c1,Potency,[10],inactive
Cc1nc(N=Nc2cc(S(=O)(=O)O)c3cc([N+](=O)[O-])cc(S(=O)(=O)O)c3c2)c(COP(=O)(O)O)c(C=O)c1O,Potency,[10],inactive
Cn1c(=O)c2[nH]c(-c3ccc(S(=O)(=O)O)cc3)nc2n(C)c1=O,Potency,[10],inactive
Nc1ccc(-c2ccc3ccccc3n2)cc1,Potency,[10],inactive
C=CCN1CCc2c(cc(O)c(O)c2Br)[C@@H](c2ccccc2)C1,Potency,[10],11.7 µM (active)
COc1cc2c(CCNC(C)=O)c[nH]c2cc1O,Potency,[10],inactive
